Source: the supplement of paper PMC6897291
Counter-ions that a name gives are not always drawn.

What was measured:
U-2932 [1] = assay: growth inhibition by drug alone (1 - RLU/untreated control) (fraction); higher = stronger inhibition; conditions: 177Lu-lilotomab satetraxetan 0 ug/ml
In short: (§1)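 With or without 18 h pretreatment by a radiolabelled anti-CD37 antibody conjugate (~600 MBq/mg; 0.5 µg/ml RIVA, 1 µg/ml U-2932), RIVA and U-2932 cells were washed and plated at 3,000 cells/well. Pre-printed compound doses were 10/100 nM for RIVA and 10/1,000 nM for U-2932. Growth inhibition uses RealTime-Glo RLU relative to the untreated no-drug wells. The calculation is 1 − RLU/mean of 48 such wells per plate, with reads daily from day 3 after 1 h at 37°C.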

RIVA [2] = assay: as above; conditions: 177Lu-lilotomab satetraxetan 0 ug/ml
In short: as §1

U-2932 [3] = assay: growth inhibition by drug plus 177Lu-lilotomab satetraxetan (1 - RLU/untreated control) (fraction); higher = stronger inhibition; conditions: 177Lu-lilotomab satetraxetan 1 ug/ml
In short: as §1

RIVA [4] = assay: as above; conditions: 177Lu-lilotomab satetraxetan 0.5 ug/ml
In short: as §1

| SMILES | growth inhibition by drug alone (U-2932 [1]; 10 nM, time (day): 3) | growth inhibition by drug alone (U-2932 [1]; 10 nM, time (day): 4) | growth inhibition by drug alone (U-2932 [1]; 10 nM, time (day): 5) | growth inhibition by drug alone (U-2932 [1]; 10 nM, time (day): 6) | growth inhibition by drug alone (U-2932 [1]; 1000 nM, time (day): 3) | growth inhibition by drug alone (U-2932 [1]; 1000 nM, time (day): 4) | growth inhibition by drug alone (U-2932 [1]; 1000 nM, time (day): 5) | growth inhibition by drug alone (U-2932 [1]; 1000 nM, time (day): 6) | growth inhibition by drug alone (RIVA [2]; 10 nM, time (day): 3) | growth inhibition by drug alone (RIVA [2]; 10 nM, time (day): 4) | growth inhibition by drug alone (RIVA [2]; 10 nM, time (day): 5) | growth inhibition by drug alone (RIVA [2]; 10 nM, time (day): 6) | growth inhibition by drug alone (RIVA [2]; 100 nM, time (day): 3) | growth inhibition by drug alone (RIVA [2]; 100 nM, time (day): 4) | growth inhibition by drug alone (RIVA [2]; 100 nM, time (day): 5) | growth inhibition by drug alone (RIVA [2]; 100 nM, time (day): 6) | growth inhibition by drug plus 177Lu-lilotomab satetraxetan (U-2932 [3]; 10 nM, time (day): 3) | growth inhibition by drug plus 177Lu-lilotomab satetraxetan (U-2932 [3]; 10 nM, time (day): 4) | growth inhibition by drug plus 177Lu-lilotomab satetraxetan (U-2932 [3]; 10 nM, time (day): 5) | growth inhibition by drug plus 177Lu-lilotomab satetraxetan (U-2932 [3]; 10 nM, time (day): 6) | growth inhibition by drug plus 177Lu-lilotomab satetraxetan (U-2932 [3]; 1000 nM, time (day): 3) | growth inhibition by drug plus 177Lu-lilotomab satetraxetan (U-2932 [3]; 1000 nM, time (day): 4) | growth inhibition by drug plus 177Lu-lilotomab satetraxetan (U-2932 [3]; 1000 nM, time (day): 5) | growth inhibition by drug plus 177Lu-lilotomab satetraxetan (U-2932 [3]; 1000 nM, time (day): 6) | growth inhibition by drug plus 177Lu-lilotomab satetraxetan (RIVA [4]; 10 nM, time (day): 3) | growth inhibition by drug plus 177Lu-lilotomab satetraxetan (RIVA [4]; 10 nM, time (day): 4) | growth inhibition by drug plus 177Lu-lilotomab satetraxetan (RIVA [4]; 10 nM, time (day): 5) | growth inhibition by drug plus 177Lu-lilotomab satetraxetan (RIVA [4]; 10 nM, time (day): 6) | growth inhibition by drug plus 177Lu-lilotomab satetraxetan (RIVA [4]; 100 nM, time (day): 3) | growth inhibition by drug plus 177Lu-lilotomab satetraxetan (RIVA [4]; 100 nM, time (day): 4) | growth inhibition by drug plus 177Lu-lilotomab satetraxetan (RIVA [4]; 100 nM, time (day): 5) | growth inhibition by drug plus 177Lu-lilotomab satetraxetan (RIVA [4]; 100 nM, time (day): 6) |
| --- | --- | --- | --- | --- | --- | --- | --- | --- | --- | --- | --- | --- | --- | --- | --- | --- | --- | --- | --- | --- | --- | --- | --- | --- | --- | --- | --- | --- | --- | --- | --- | --- |
| CN(CCOc1ccc(CC2SC(=O)NC2=O)cc1)c1ccccn1 (configuration not stated) [Rosiglitazone (Avandia)] | 0.068 | 0.0368 | -0.0298 | -0.117 | -0.0124 | 0.0197 | -0.0667 | -0.236 | -0.0381 | -0.0305 | -0.0979 | -0.42 | -0.131 | -0.086 | -0.0959 | -0.219 | -0.0122 | 0.00577 | 0.0405 | 0.0655 | -0.0752 | 0.0366 | 0.0101 | 0.078 | 0.409 | 0.548 | 0.564 | 0.587 | 0.382 | 0.504 | 0.532 | 0.523 |
| Cc1c(CCOc2ccc(C(=O)O)cc2)c2cc(Cl)ccc2n1C(c1ccccc1)c1ccccc1 | 0.00805 | -0.00114 | -0.0847 | -0.0955 | -0.0489 | -0.0693 | -0.125 | -0.133 | -0.14 | -0.201 | -0.294 | -0.473 | -0.448 | -0.454 | -0.564 | -0.758 | -0.0474 | -0.0119 | 0.00779 | 0.0213 | 0.0043 | 0.0519 | 0.061 | 0.147 | 0.505 | 0.573 | 0.594 | 0.582 | 0.296 | 0.41 | 0.419 | 0.435 |
| CCCCCCCc1ccc(CCc2cccc(O)c2C(=O)O)cc1 | -0.00199 | -0.0102 | -0.0455 | -0.106 | 0.0439 | 0.0243 | -0.0103 | 0.0409 | -0.000498 | -0.0468 | -0.0726 | -0.153 | -0.176 | -0.164 | -0.186 | -0.241 | -0.0136 | 0.0406 | 0.0811 | 0.11 | 0.0189 | 0.0723 | 0.084 | 0.179 | 0.588 | 0.59 | 0.619 | 0.624 | 0.545 | 0.607 | 0.62 | 0.624 |
| CCN[C@H]1C[C@H](C)S(=O)(=O)c2sc(S(N)(=O)=O)cc21 [Dorzolamide HCL] | -0.0781 | -0.0488 | -0.0257 | 0.0748 | 0.15 | 0.182 | 0.141 | 0.205 | -0.103 | -0.133 | -0.166 | -0.25 | -0.0335 | -0.0982 | -0.134 | -0.179 | -0.0513 | -0.0344 | -0.00192 | 0.152 | 0.0973 | 0.164 | 0.191 | 0.279 | 0.311 | 0.443 | 0.471 | 0.489 | 0.267 | 0.375 | 0.389 | 0.37 |
| C=CC[C@@H]1/C=C(\C)C[C@H](C)C[C@H](OC)[C@H]2O[C@@](O)(C(=O)C(=O)N3CCCC[C@H]3C(=O)O[C@H](/C(C)=C/[C@@H]3CC[C@@H](O)[C@H](OC)C3)[C@H](C)[C@@H](O)CC1=O)[C@H](C)C[C@@H]2OC [FK-506 (Tacrolimus)] | 0.267 | 0.364 | 0.442 | 0.532 | 0.227 | 0.39 | 0.449 | 0.553 | 0.737 | 0.636 | 0.618 | 0.602 | 0.867 | 0.796 | 0.777 | 0.783 | 0.323 | 0.406 | 0.478 | 0.594 | 0.206 | 0.367 | 0.459 | 0.574 | 0.801 | 0.806 | 0.834 | 0.875 | 0.87 | 0.859 | 0.89 | 0.913 |
| COc1c(C)c2c(c(O)c1C/C=C(\C)CCC(=O)O)C(=O)OC2 [Mycophenolic (Mycophenolate)] | 0.183 | 0.162 | 0.104 | 0.147 | 0.779 | 0.83 | 0.78 | 0.716 | 0.102 | 0.108 | 0.06 | -0.0787 | 0.409 | 0.362 | 0.284 | 0.202 | 0.128 | 0.131 | 0.191 | 0.311 | 0.759 | 0.81 | 0.733 | 0.662 | 0.534 | 0.601 | 0.625 | 0.635 | 0.712 | 0.719 | 0.736 | 0.739 |
| COc1ccc(CCN2CCN(CCCc3ccccc3)CC2)cc1OC | 0.0269 | -0.00972 | -0.0184 | -0.287 | -0.032 | -0.091 | -0.153 | -0.298 | -0.0905 | -0.186 | -0.542 | -0.55 | -0.612 | -0.501 | -0.797 | -0.809 | -0.0743 | -0.0209 | 0.0479 | 0.0237 | 0.0208 | 0.0062 | 0.0376 | 0.127 | 0.23 | 0.322 | 0.343 | 0.385 | 0.0167 | 0.137 |  |  |
